Experiment [1] addresses Calcium and integrin-binding protein 1 (Homo sapiens) (UniProt Q99828). As to the kind of experiment: Primary qHTS for Identification of Calcium Integrin Binding Protein 1 (CIB1) Competitor (AID 1508620).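 Note: GST tagged CIB1 binding a fluorescein labelled alphaIIb integrin peptide tracer; top concentration of the series differs between compounds; % is set by controls: 0 for no effect and ±100 for the full control effect.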 The method in brief:
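Fluorescence polarization competition: CIB1-GST (1 uM final) preincubated with compound 15 min at room temperature, then FITC-labeled alphaIIb peptide (100 nM final) added for another 15 min. Polarization read at Ex 480/Em 540.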

Experiment [2] in a line: Primary qHTS for inhibitors of nuclear receptor binding SET domain protein 2 (NSD2) in an isogenic RCH-ACV NSD2 p.E1099K mutant (9B) (AID 1645876). Note: nearly all actives have a fitted effect of over 70% in size. In general terms: In qHTS, concentration-response curves come from the screen itself.
A short description of experiment [3]: Primary qHTS for inhibitors of nuclear receptor binding SET domain protein 2 (NSD2) in an RCH-ACV wild type WT cells (2C) (AID 1645877). Note: nearly all actives have a fitted effect of over 70% in size.
The target of experiment [4] is Catechol O-methyltransferase (Homo sapiens) (UniProt P21964). The experiment can be described thus: Confirmatory Screen for Target Class Profiling of Small Molecule Inhibitors of Methyltransferases (AID 1745852). For activity change, negative = inhibition: % is set by controls: 0 for no effect and ±100 for the full control effect. To be noted: MTase-Glo luminescence, SAH detection, recombinant enzyme; measured here: COMT max response; stronger effect = lower value.
Experiment [5] has as its target Guanidinoacetate N-methyltransferase (Homo sapiens) (UniProt Q14353). Described as above. The note with it: MTase-Glo luminescence, SAH detection, recombinant enzyme; activity change, negative = inhibition: at 57.3 µM (top of the series) unless noted.
The target in experiment [6] is Nicotinamide N-methyltransferase (Homo sapiens) (UniProt P40261). Described as above. To be noted: MTase-Glo luminescence, SAH detection, recombinant enzyme; measured here: NNMT max response; stronger effect = lower value.
Experiment [7] addresses Phenylethanolamine N-methyltransferase (Homo sapiens) (UniProt P11086). The description is as above. The note with it: MTase-Glo luminescence, SAH detection, recombinant enzyme; measured here: PNMT max response; stronger effect = lower value.
Experiment [8] deals with Rap guanine nucleotide exchange factor 3 (Homo sapiens) (UniProt O95398). The experiment can be described thus: Confirmatory qHTS for agonist of cAMP-regulated guanine nucleotide exchange factor 3 (EPAC1) (AID 1645881).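 Note: EPAC1 catalysed release of BODIPY-GDP from Rap1B seen as fluorescence loss; 100% = effect of cAMP agonist control; nearly all actives have a fitted effect of over 75% in size.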
Experiment [9] addresses Rap guanine nucleotide exchange factor 4 (Homo sapiens) (UniProt Q8WZA2). The experiment can be described thus: Confirmatory qHTS for agonist of cAMP-regulated guanine nucleotide exchange factor 4 (EPAC2) (AID 1645884).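 Note: nucleotide exchange releases bodipy-GDP from Rap1 and this lowers its fluorescence; % is set by controls: 0 for no effect and ±100 for the full control effect; nearly all actives have a fitted effect of over 65% in size.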

Molecules are shown by their SMILES. Inconclusive results are not listed. Calls of active or inactive are those of the source. Calls come from the whole dose curve; as a rule, active = well fitted curve in the direction sought with a large enough effect; inconclusive = small, poorly fitted or top-dose-only effect, or another doubt; inactive = no such curve, though single readings can be large; an effect the other way counts as inactive or inconclusive.

Data on 25 compounds can be found in PubChem BioAssay (NCATS).

Sequence of Calcium and integrin-binding protein 1 (Homo sapiens) (Q99828 whole entry, looked up): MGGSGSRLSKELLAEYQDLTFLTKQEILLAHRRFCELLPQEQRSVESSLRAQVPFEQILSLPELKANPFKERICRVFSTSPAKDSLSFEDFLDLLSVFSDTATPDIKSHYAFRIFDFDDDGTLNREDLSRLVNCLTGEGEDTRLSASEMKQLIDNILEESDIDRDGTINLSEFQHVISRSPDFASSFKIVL
Sequence of Phenylethanolamine N-methyltransferase (Homo sapiens) (P11086 whole entry, looked up): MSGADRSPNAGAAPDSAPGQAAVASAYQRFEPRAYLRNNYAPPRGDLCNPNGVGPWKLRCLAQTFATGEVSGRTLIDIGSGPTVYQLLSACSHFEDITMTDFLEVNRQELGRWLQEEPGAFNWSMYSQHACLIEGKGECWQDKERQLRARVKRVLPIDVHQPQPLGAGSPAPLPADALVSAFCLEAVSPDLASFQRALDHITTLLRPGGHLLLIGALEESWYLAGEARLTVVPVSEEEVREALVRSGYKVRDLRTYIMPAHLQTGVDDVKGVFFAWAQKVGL
Sequence of Nicotinamide N-methyltransferase (Homo sapiens) (P40261 whole entry, looked up): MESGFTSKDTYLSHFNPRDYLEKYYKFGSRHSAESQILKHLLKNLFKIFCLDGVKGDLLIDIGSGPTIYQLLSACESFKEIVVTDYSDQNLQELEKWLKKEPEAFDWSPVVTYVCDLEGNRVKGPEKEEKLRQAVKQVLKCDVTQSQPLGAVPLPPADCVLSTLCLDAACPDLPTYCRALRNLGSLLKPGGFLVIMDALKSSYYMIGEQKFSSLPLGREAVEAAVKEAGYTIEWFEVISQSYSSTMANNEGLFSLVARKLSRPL
Sequence of Catechol O-methyltransferase (Homo sapiens) (P21964 whole entry, looked up): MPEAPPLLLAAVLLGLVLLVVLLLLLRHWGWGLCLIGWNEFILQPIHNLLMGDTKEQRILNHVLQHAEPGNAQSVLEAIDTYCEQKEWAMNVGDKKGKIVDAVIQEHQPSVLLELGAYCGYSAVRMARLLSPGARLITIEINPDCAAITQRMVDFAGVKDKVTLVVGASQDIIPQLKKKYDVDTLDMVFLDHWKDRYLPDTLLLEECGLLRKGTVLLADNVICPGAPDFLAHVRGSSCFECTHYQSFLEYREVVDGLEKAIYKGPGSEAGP
Sequence of Rap guanine nucleotide exchange factor 4 (Homo sapiens) (Q8WZA2 whole entry, looked up): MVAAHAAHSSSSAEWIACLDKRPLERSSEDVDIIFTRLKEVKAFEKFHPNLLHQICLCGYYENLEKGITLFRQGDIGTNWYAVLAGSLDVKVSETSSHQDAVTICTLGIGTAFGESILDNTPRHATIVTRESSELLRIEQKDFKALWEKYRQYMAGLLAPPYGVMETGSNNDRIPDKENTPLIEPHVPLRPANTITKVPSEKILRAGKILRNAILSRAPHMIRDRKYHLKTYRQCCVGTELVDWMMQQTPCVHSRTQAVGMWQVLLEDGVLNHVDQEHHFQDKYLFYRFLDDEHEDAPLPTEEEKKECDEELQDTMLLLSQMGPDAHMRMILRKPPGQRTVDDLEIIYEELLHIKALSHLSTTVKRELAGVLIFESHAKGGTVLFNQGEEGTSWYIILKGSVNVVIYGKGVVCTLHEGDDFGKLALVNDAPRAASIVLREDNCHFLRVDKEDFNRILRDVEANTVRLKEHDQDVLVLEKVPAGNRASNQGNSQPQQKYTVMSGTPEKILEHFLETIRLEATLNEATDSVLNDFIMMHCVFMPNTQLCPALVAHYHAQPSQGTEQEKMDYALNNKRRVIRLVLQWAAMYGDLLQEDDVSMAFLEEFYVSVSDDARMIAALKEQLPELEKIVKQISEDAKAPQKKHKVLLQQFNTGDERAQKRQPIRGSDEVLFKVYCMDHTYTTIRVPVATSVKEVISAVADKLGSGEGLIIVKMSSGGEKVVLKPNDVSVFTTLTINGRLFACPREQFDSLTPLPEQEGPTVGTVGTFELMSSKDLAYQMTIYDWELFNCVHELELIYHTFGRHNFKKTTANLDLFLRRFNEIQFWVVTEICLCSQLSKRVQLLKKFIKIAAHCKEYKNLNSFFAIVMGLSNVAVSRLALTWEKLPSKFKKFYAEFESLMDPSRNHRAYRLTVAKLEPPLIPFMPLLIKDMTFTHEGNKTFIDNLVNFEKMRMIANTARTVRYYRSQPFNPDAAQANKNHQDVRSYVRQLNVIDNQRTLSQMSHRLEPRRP
Sequence of Rap guanine nucleotide exchange factor 3 (Homo sapiens) (O95398 whole entry, looked up): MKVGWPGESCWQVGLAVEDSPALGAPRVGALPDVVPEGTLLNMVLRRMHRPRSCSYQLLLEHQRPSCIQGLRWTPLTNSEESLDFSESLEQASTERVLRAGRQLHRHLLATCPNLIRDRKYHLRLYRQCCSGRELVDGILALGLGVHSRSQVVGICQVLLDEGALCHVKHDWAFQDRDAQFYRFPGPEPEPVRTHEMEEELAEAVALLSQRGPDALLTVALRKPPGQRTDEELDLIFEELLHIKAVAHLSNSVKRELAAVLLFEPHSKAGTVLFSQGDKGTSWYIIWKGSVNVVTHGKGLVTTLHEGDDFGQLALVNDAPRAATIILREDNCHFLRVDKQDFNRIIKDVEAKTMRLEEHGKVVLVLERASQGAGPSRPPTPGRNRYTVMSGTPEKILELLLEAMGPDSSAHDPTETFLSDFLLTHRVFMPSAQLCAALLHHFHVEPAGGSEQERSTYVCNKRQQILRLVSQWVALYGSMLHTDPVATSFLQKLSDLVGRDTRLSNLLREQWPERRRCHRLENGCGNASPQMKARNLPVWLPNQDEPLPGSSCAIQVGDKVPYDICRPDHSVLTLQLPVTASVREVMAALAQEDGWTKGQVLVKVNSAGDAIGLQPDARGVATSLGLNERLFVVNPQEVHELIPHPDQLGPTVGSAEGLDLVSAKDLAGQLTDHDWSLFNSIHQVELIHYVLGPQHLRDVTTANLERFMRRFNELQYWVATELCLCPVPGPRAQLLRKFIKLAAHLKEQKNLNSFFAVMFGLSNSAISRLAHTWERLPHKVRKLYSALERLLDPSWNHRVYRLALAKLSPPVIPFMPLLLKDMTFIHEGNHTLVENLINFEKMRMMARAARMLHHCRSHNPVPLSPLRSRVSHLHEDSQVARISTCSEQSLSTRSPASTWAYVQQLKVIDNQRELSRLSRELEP

Take `CC1CC(=O)[C@]2(O)C(C(=O)OCCc3ccc(O)cc3)=CO[C@@H](O[C@@H]3O[C@H](CO)[C@@H](O)[C@H](O)[C@H]3O)[C@H]12` (some centres undefined): the Potency entry in [1], in [2] and in experiment [3] was “inactive” in each case.
As for `CC(O)C1NC(=O)C2CCCN2C1=O` (centres undefined), the Potency entry in experiment [1], in experiment [2] and in [3] was “inactive” in each case.
Consider `O=C(/C=C/c1ccc(O)cc1)OC[C@H]1O[C@@H](O/C(=C\c2ccccc2)C(=O)O)[C@H](O)[C@@H](O)[C@@H]1O`, for which the Potency entry in experiment [1], in experiment [2] and in [3] was “inactive” throughout.
For the compound `COC(=O)C1=CO[C@@H](O[C@@H]2O[C@H](CO)[C@@H](O)[C@H](O)[C@H]2O)[C@H]2[C@@H]1[C@H](O)C[C@]2(C)O`, the Potency result in experiment [1], in experiment [2] and in [3] was “inactive” each time.
As to `COc1cc(CC2COC(c3ccc(OC4OC(CO)C(O)C(O)C4O)c(OC)c3)C2CO)ccc1O` (centres undefined), the Potency entry in experiment [1], in experiment [2] and in experiment [3] was “inactive” in each case.
Turning to `C=C1CC2C(C)(CCC(=O)O)C(C(C)(C)O)CCC2(C)C2(C(=O)OC)C(=O)C(C)(O)C(=O)C12C` (centres undefined), the Potency result in [1], in [2] and in experiment [3] was “inactive” throughout.
Consider `CC1=C(C(=O)OC2OC(COC3OC(CO)C(O)C(O)C3O)C(O)C(O)C2O)C(C)(C)CCC1` (centres undefined), for which the Potency result in experiment [1], in experiment [2] and in experiment [3] was “inactive” throughout.
On to `C[C@@H]1O[C@@H](OC(=O)Cc2ccccc2)[C@H](O)[C@H](O)[C@H]1O`, for which the Potency result in [1], in [2] and in [3] was “inactive” each time.
`COC(=O)C1=CO[C@@H](O[C@@H]2O[C@H](CO)[C@@H](O)[C@H](O)[C@H]2O)[C@@H]2[C@@H](C)[C@@H](OC(=O)/C=C/c3ccccc3)[C@@H](O)[C@H]12`: the Potency entry in [1], in experiment [2] and in experiment [3] was “inactive” in each case.
Regarding `O=C(/C=C/c1ccc(O)c(O)c1)O[C@@H]1[C@@H](O)[C@H](OC2CCCCC2O)O[C@H](CO)[C@H]1O` (some centres undefined), the Potency entry in experiment [1], in [2] and in experiment [3] was “inactive” each time.
For the compound `C=C(C)C(O)COc1ccc(CC(=O)O)cc1` (centres undefined), the Potency entry in experiment [1], in experiment [2] and in experiment [3] was “inactive” throughout.
For the compound `C=C(C(=O)O)[C@@H]1CC[C@H](C)[C@@H]2CC(=O)C(C)=C2C1`, the Potency entry in experiment [1], in experiment [2] and in experiment [3] was “inactive” in each case. In addition, the activity was -63.8% in experiment [4], -2.63% in experiment [6] and -9% in experiment [7]. Further, in experiment [5], the activity change, negative = inhibition is 1.33%.
With `COc1cc(C2Oc3c(OC)cc(/C=C/C(=O)OC4CC(O)(C(=O)O)CC(O)C4O)cc3C2CO)ccc1O` (centres undefined), the Potency result in experiment [1], in experiment [2] and in experiment [3] was “inactive” throughout. Moreover, the activity is -71.9% in experiment [4], -1.14% in [6] and -2.58% in [7]. Besides, the activity change, negative = inhibition in experiment [5] was -2.32% [at 29.8 µM].
For `C=C(C(=O)O)[C@H]1C[C@]2(C)C(=O)CC[C@]23O[C@H]1C[C@@H]3C`, the Potency result in experiment [1], in experiment [2] and in [3] was “inactive” in each case. In addition, the activity was -84.1% in experiment [4], -2.06% in experiment [6] and -0.38% in experiment [7]. In experiment [5], the activity change, negative = inhibition was -1.21%.
Regarding `CC1(C)C2CCC1(C)C(OC(=O)C(O)(CC(=O)O)CC(=O)O)C2` (centres undefined), the Potency entry in experiment [1], in experiment [2] and in experiment [3] was “inactive” in each case. The activity is -73.1% in [4], 1.63% in experiment [6] and 2.73% in experiment [7]. The activity change, negative = inhibition in [5] is 0%.
Regarding `C=C1C[C@]23C[C@@]1(O)CC[C@H]2[C@@]12C=C[C@H](O)[C@@](C)(C(=O)O1)[C@H]2[C@@H]3C(=O)O`, the Potency entry in experiment [1], in experiment [2] and in experiment [3] was “inactive” in each case. The outcome in experiment [8] and in [9] was “inactive” each time.
`CSC(=O)OCC1=C[C@@H]2OC(=O)C3=CO[C@@H](O[C@@H]4O[C@H](CO)[C@@H](O)[C@H](O)[C@H]4O)[C@H]1[C@@H]32`: the Potency result in experiment [1], in [2] and in experiment [3] was “inactive” in each case. The activity was -58.6% in [4], -7.9% in [6] and -7.61% in experiment [7]. Also, in [5], the activity change, negative = inhibition is -9.29% [at 29.8 µM].
`Cc1cc(O[C@@H]2O[C@H](COC(=O)CC(=O)O)[C@@H](O)[C@H](O)[C@H]2O)c(C(C)C)cc1O`: the Potency result in experiment [1], in experiment [2] and in experiment [3] was “inactive” in each case.
Take `CC(C)C(NC(=O)c1ccc(O)cc1)C(=O)N1CCCC1C(=O)Nc1c(O)cccc1C(=O)O` (centres undefined): the Potency result in experiment [1], in [2] and in experiment [3] was “inactive” each time.
In the case of `COC(=O)C1=CO[C@@H](O[C@@H]2O[C@H](CO)[C@@H](O)[C@H](O)[C@H]2O)[C@@H]2[C@@H](C(=O)O)CC[C@H]12`, the Potency result in [1], in [2] and in [3] was “inactive” each time.
As to `COc1c(O)cc2c(c1O)C(=O)O[C@H](C)[C@H]2O`, the Potency entry in experiment [1], in experiment [2] and in experiment [3] was “inactive” in each case. The activity in [4] was -42.1%; in [6] it was 0.175%; in [7], 0.108%. For the same compound, the activity change, negative = inhibition in experiment [5] came out at 0.552%.
Take `COc1cc(C2Oc3c(OC)cc(CCCO)cc3C2CO)ccc1O` (centres undefined): the Potency entry in experiment [1], in [2] and in experiment [3] was “inactive” throughout. For the same compound, the figures for the activity in [4], in experiment [6] and in experiment [7] were -80.9%, -9.4% and -8.69%, respectively. Besides, the activity change, negative = inhibition in experiment [5] was -2.79%.
As to `COCc1c(O)c(C(=O)O)c(C)c2c1OC(=O)c1c(C)cc(O)c(CO)c1O2`, the Potency entry in experiment [1], in [2] and in [3] was “inactive” throughout. In addition, the activity in experiment [4] is -62.5%; in experiment [6], -3.54%; in experiment [7] it was -4.35%. Further, the activity change, negative = inhibition in experiment [5] is -4.52%.
On to `C/C=C1/C[N+](C)([O-])C2Cc3c([nH]c4ccccc34)C(=O)CC1C2C(=O)OC` (centres undefined), for which the Potency result in [1], in experiment [2] and in experiment [3] was “inactive” throughout.
Take `CC(C)(O)[C@@H]1CC[C@]2(CO)[C@@H](O)CC[C@](C)(O)[C@H]2[C@@H]1O[C@@H]1O[C@H](CO)[C@@H](O)[C@H](O)[C@H]1O`: the Potency result in [1], in [2] and in experiment [3] was “inactive” in each case.
